Laboratory results: PubChem BioAssay
The source made the active and inactive calls.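 How the source made its calls, unless noted: active means inhibition of the reporter signal at or above 50%; inactive means inhibition below 50%.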

Columns and labels:
[1] = inhibitors of TNFa-induced NFkB p65 translocation, primary screen, imaging, HUVEC, MLSMR starter and 10KST1 sets (AID 438;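 active means inhibition above 20% together with a positive visual image hit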;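 further: compound added about 3h40 before a 20 min TNFalpha stimulation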;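 on inhibition: signal is the nuclear over cytoplasmic p65 intensity ratio per well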); details: HUVEC TNFa-induced p65 nuclear translocation; cell count: measured here: nuclei count (cytotoxicity indicator), at 2.08 µM; inhibition: at 2 µM, stronger effect = higher value, 0% TNFa-plus-vehicle, 100% no-TNFa wells
[2] = reduction of polyQ htt aggregates in cells – imaging, exon1htt(103Q)mCFP cells, high-content imaging, primary screen (AID 483;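 active means visual image review flags a hit and inhibition of aggregation exceeds 20%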;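 further: compound exposure lasted 3 days before fixation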;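 on nuclei count: percent of the per-plate median nuclei count of sample wells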); details: exon1htt(103Q)mCFP cell line, aggregate imaging, at 2 µM; inhibition of aggregation: stronger effect = higher value; nuclei count: measured here: cell count, toxicity
[3] = endothelial E-selectin expression blockers – imaging, HUVEC, immunofluorescence, MLSMR starter and 10KST1 sets, primary screen (AID 487;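 active means visually confirmed hit in the image check and inhibition above 20%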;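 on inhibition: signal is fraction of cell area covered by stained E-selectin grains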;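 on nuclei count: 100% = median nuclei count of all wells on the same plate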); details: HUVEC TNFalpha-induced E-selectin immunofluorescence imaging, at 2 µM; inhibition: stronger effect = higher value; nuclei count: measured here: cell number, toxicity
[4] = target: Voltage-gated potassium channel subunit beta-2 (Rattus norvegicus) (UniProt P62483); test: inhibitors of rat Kvbeta2 reductase activity – biochemical, NADPH fluorescence, primary screen (AID 622;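 active means fluorescence slope higher than the sample average by over 3 SD, cut at about -0.22 in these data, passing the limit was not always enough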;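 further: slope of raw intensity against log time taken from 70 to 1610 s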); details: recombinant KvBeta, 4-cyanobenzaldehyde reduction, at 10 µM, stronger effect = higher value
Sequence of Voltage-gated potassium channel subunit beta-2 (Rattus norvegicus) (P62483 whole entry, looked up): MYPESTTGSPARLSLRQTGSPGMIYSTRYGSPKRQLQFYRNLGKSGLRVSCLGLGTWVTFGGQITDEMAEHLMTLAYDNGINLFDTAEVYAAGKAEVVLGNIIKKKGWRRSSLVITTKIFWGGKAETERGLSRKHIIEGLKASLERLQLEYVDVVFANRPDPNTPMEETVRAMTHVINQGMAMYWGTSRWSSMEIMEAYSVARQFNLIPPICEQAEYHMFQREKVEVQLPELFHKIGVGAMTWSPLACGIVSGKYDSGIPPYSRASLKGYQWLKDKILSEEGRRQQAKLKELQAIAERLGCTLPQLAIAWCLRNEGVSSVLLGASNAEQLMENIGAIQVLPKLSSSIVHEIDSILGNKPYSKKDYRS

[5] = target: Voltage-gated potassium channel subunit beta-2 (Rattus norvegicus) (UniProt P62483); test: enhancers of rat Kvbeta2 NADPH turnover – biochemical, NADPH fluorescence, primary screen (AID 623;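 active means NADPH fluorescence slope more negative than the mean of all samples by about 3 SD, 99.7% confidence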;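 further: fluorescence intensity change per second fitted from 20 to 320 s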); details: Recombinant KvBeta, NADPH fluorescence decrease slope, 10 min; at 10 µM; stronger effect = lower value
[6] = target: Alpha-2C adrenergic receptor (Homo sapiens) (UniProt P18825); test: compounds altering alpha2C-coupled GIRK flux – cell-based, HEK293 alpha2C/GIRK1/2, thallium flux, primary screen (AID 624;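 active means fluorescence slope after compound addition differing from the mean of all screened samples at 99.7% confidence, in either direction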;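 further: slope of fluorescence ratio to pre-addition baseline per second over 15 to 24 s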); details: thallium flux BTC fluorescence, at 10 µM, actives lie on both sides
Sequence of Alpha-2C adrenergic receptor (Homo sapiens) (P18825 whole entry, looked up): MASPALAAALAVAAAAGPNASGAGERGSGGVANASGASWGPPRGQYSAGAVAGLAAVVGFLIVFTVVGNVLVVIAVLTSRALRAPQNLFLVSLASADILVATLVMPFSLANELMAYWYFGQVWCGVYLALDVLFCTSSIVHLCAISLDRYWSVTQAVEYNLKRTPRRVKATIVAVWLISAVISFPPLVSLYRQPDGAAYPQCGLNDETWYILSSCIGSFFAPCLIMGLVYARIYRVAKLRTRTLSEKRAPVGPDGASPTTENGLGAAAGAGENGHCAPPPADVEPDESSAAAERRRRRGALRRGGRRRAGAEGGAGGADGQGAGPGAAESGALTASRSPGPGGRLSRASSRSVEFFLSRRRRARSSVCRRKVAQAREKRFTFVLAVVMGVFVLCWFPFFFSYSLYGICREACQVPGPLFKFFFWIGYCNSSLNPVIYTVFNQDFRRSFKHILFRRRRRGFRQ

[7] = blockers of RIG-like receptor reporter activation – cell-based, Sendai virus stimulus, luciferase, 10K MLSCN set, TLR/RLR signaling modifier project, primary screen (AID 602276;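 active means inhibition at or above 50% at 10 µM; inactive means inhibition below 50%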;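 further: firefly luciferase from ISG56 promoter only with Renilla not read in this screen; 0% = Sendai virus plus DMSO and 100% = medium plus DMSO without virus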); details: HEK293 RL24 IRF3 luciferase reporter, at 10 µM, stronger effect = higher value
[8] = TLR3 IRF3 reporter activation blockers – cell-based, poly I:C stimulus, luciferase, 10K MLSCN set, primary screen (AID 602277); details: HEK293-TLR3 RL24 IRF3 luciferase reporter, at 10 µM, stronger effect = higher value

Structure (SMILES)	cell count [1]	inhibition [1]	inhibition of aggregation [2]	nuclei count [2] [%]	inhibition [3]	nuclei count [3] [%]	fluorescence slope [4]	NADPH fluorescence slope [5]	slope [6]	inhibition [7]	inhibition [8]
O=C(CSc1ncnc2c1oc1ccccc12)Nc1ccccc1F	613	-13.5% (inactive)	-13.9% (inactive)	107	-10.1% (inactive)	116	-0.549 (inactive)	3.9e-06 (inactive)	0.00808 (inactive)	1.97% (inactive)	16.6% (inactive)
O=C(CN1CCN(c2nc(-c3ccc(F)cc3)cs2)CC1)NCc1ccc2c(c1)OCO2	491	9.9% (inactive)	5.2% (inactive)	108	-34.5% (inactive)	107	-0.582 (inactive)	-2.2e-05 (inactive)	0.00522 (inactive)	16.7% (inactive)	17.8% (inactive)
Cc1ccc(C(C)C)c(OCCn2c(=O)oc3ccccc32)c1	540	-5.9% (inactive)	0.7% (inactive)	89.4	-32.5% (inactive)	77.7	-0.416 (inactive)	2.5e-05 (inactive)	0.00298 (inactive)	-13.6% (inactive)	-27.2% (inactive)
CC(C)C(=O)Nc1ccc(C(=O)NCc2cccnc2)cc1	393	9.4% (inactive)	10% (inactive)	102	-115% (inactive)	109	-0.598 (inactive)	1.1e-05 (inactive)	0.00588 (inactive)	-10.7% (inactive)	-31.6% (inactive)
N#Cc1c(NC(=O)c2ccc(Br)o2)n(-c2ccccc2)c2nc3ccccc3nc12	275	-1.4% (inactive)	14.7% (inactive)	97.4	-63.2% (inactive)	104	-0.502 (inactive)	-2e-05 (inactive)	0.0121 (active)	19.9% (inactive)	18.8% (inactive)
Cc1oc(-c2ccccc2Cl)nc1CSCC(=O)N1CCCC1	319	9.3% (inactive)	19.4% (inactive)	91.6	62.6% (active)	102	-0.572 (inactive)	5.9e-06 (inactive)	0.00514 (inactive)	-10.3% (inactive)	8.17% (inactive)
CCN(CC)S(=O)(=O)c1ccc2oc(SCc3ccc(F)cc3)nc2c1	707	-9.4% (inactive)	6.8% (inactive)	104	-6.6% (inactive)	110	-0.604 (inactive)	-6.8e-05 (inactive)	0.00777 (inactive)	1.12% (inactive)	-39.5% (inactive)
COc1ccc(C(=O)N2CCN(C(=O)c3ccco3)CC2)cc1OC	546	-3.9% (inactive)	-2.2% (inactive)	108	-184% (inactive)	199	-0.401 (inactive)	-3.4e-05 (inactive)	0.00558 (inactive)	13.2% (inactive)	13.7% (inactive)
[N-]=[N+]=CC(=O)CC(c1ccccc1)N1C(=O)c2ccccc2C1=O (centres undefined)	229	0.5% (inactive)	10.4% (inactive)	58.6	-39.5% (inactive)	115	-0.609 (inactive)	-2.1e-05 (inactive)	0.00641 (inactive)	-5% (inactive)	-29.5% (inactive)
O=C(O)CCC(=O)c1c[nH]c2ccccc12	458	0.5% (inactive)	20% (inactive)	103	-43.2% (inactive)	105	-0.457 (inactive)	9.9e-05 (inactive)	0.00973 (inactive)	-16.3% (inactive)	8.52% (inactive)
CCOc1ccc(N(CC(=O)Nc2cccc(OC)c2)S(=O)(=O)c2c(C)noc2C)cc1	490	-7.9% (inactive)	18.7% (inactive)	67	-27% (inactive)	109	-0.518 (inactive)	-2.7e-05 (inactive)	0.00799 (inactive)	24.2% (inactive)	22.1% (inactive)
CCN(CC)C(=O)CSc1nnc([C@@H](N)Cc2ccccc2)o1	673	1.7% (inactive)	-2.7% (inactive)	84.3	-0.8% (inactive)	96	-0.499 (inactive)	1.4e-05 (inactive)	0.00547 (inactive)	15.4% (inactive)	22% (inactive)
COc1ccc(NC(=O)N(C2CCCCC2)C2CCN(C(C)C)CC2)c(OC)c1	676	-7.8% (inactive)	-12.8% (inactive)	79.5	-10.8% (inactive)	109	-0.518 (inactive)	9.2e-06 (inactive)	0.0051 (inactive)	2.2% (inactive)	15.1% (inactive)
CCCNC(=O)NC(C(=O)OC)C12CC3CC(CC(C3)C1)C2 (centres undefined)	308	-6.2% (inactive)	19.6% (inactive)	76.7	-52.3% (inactive)	123	-0.321 (inactive)	-1.6e-05 (inactive)	0.00242 (inactive)	12.2% (inactive)	23.2% (inactive)
